High-throughput results: PubChem, Johns Hopkins Ion Channel Center
The list is not random: actives were taken first. Their share in the collection is about 2.3%.
TMEM16A act = activates or potentiates the mouse TMEM16A chloride channel; HEK293 TMEM16A/YFP-H148Q/I152L, iodide quench fluorescence; active compounds read low; B-score at 10 µM; 340,000 compounds, 0.3% hits; AID 623877;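 active means fluorescence-ratio B-score plate-corrected deviation score at least 3 library SD below zero, with starting fluorescence score within 5 deviations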;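 further: channel opened by trigger with iodide after compound preincubation; score built on the fluorescence ratio of max minus min over baseline; more negative score means more quench and so TMEM16A activation or potentiation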
TMEM16A inh = inhibitors of mouse TMEM16A calcium-activated chloride channel. 310,000 compounds, 1.2% hits. AID 588511. normalized B-score (activity score, 25-100; higher = stronger inhibition) at 10 µM. Q8BHY3. HEK293 TMEM16A/YFP iodide influx fluorescence, ionomycin;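 active means ratio plate-corrected score three or more library SD toward inhibition, starting fluorescence score within five deviations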;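 further: score derived from kinetic fluorescence span divided by baseline fluorescence per well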
CHT inh = inhibitors of human choline transporter CHT. Q9GZV3. CHT-expressing cells, membrane potential dye, choline response; active compounds read low. B-score at 10 µM. 310,000 compounds, 0.86% hits;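 active means B-score over 3 SD under the library average, and starting fluorescence ratio not unusually high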;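 further: choline stimulus applied at its EC90 after an EC20 pre-addition; B-score computed on integrated fluorescence ratio after choline addition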
Target sequence (Q9GZV3 whole entry, looked up): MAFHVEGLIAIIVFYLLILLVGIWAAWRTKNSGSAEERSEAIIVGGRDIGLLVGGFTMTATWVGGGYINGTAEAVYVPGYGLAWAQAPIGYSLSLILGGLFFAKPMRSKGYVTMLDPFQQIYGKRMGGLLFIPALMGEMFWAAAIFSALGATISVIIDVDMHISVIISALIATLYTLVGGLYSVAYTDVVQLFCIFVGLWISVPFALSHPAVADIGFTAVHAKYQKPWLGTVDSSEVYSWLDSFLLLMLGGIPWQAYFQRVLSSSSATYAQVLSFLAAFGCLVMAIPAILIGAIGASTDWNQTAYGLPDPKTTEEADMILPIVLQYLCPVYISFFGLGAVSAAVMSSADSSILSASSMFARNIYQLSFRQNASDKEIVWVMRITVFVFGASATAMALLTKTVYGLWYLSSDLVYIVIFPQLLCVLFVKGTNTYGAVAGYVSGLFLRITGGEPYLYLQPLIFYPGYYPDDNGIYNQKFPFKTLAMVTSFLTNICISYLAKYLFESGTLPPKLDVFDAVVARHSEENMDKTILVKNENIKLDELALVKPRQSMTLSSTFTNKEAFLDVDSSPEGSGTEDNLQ
CHT allo act = allosteric activators of human choline transporter CHT. 310,000 compounds, 0.49% hits. B-score at 10 µM. Q9GZV3. CHT-expressing cells, membrane potential dye, choline EC20; active compounds read high; LV-AA mutant CHT in HEK293 cells;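 active means initial fluorescence not abnormally high and integrated response B-score, plate-corrected, over 3 SD above library mean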
CHT activ conf = human CHT activation, confirmatory screen. shares compounds with CHT allo act. CHT-expressing cells, membrane potential dye fluorescence (FDSS); % of choline EC20–EC90 response window; HEK293 expressing CHT LV-AA mutant; choline added at its EC20. activation, % at 10 µM. 2,500 compounds, 91% hits. AID 504833;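 active means primary screen active, with duplicate mean activation above negative control mean plus 3 SD, cut at about 11% in these data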
HEK293 MP dye = CHT activator counter-screen hit in parental HEK293 cells | 2,500 compounds, 62% hits | AID 623908 | shares compounds with CHT allo act | membrane potential dye fluorescence (FDSS); measured after EC20 choline addition | ratio readout change at 10 µM, hits read low;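 active means duplicate-averaged ratio beyond 3 SD from buffer wells, up or down, though filed actives are nearly all decreases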
Active calls of the source: *.

Screening COC(=O)/C(=N/Nc1ccc(C)cc1)N1CCCc2ccccc21 returned TMEM16A act inactive, TMEM16A inh inactive, CHT inh inactive, CHT allo act 8.1*, CHT activ conf -1 and HEK293 MP dye inactive.
For CCCCCCCCCCCC(=O)NC(C(=O)O)C(O)c1ccccc1 (stereo not given) the results were TMEM16A act inactive, TMEM16A inh inactive, CHT inh inactive and CHT allo act inactive.
Screening C/C(=N\NC(=O)c1nn(C)c(C)c1Br)c1ccc(NC(=O)C2CCCC2)cc1 returned TMEM16A act inactive, TMEM16A inh inactive, CHT inh inactive and CHT allo act inactive.
Screening O=C(Cn1nc(-c2ccccc2Cl)ccc1=O)Nc1ccccc1-c1ccccc1 returned TMEM16A act inactive, TMEM16A inh inactive, CHT inh inactive and CHT allo act inactive.
`Cc1cc(C(=O)Nn2c(C3CCCCC3)nc3ccccc3c2=O)ccc1[N+](=O)[O-]` gave TMEM16A act inactive, TMEM16A inh inactive, CHT inh inactive and CHT allo act inactive.
CCC[n+]1c(C)sc2c3c(ccc21)CCCC3 was read as TMEM16A act inactive, TMEM16A inh inactive, CHT inh inactive, CHT allo act 11*, CHT activ conf 82* and HEK293 MP dye -69*.
For COc1cccc(CNc2ccc(C)c(Cl)c2)c1 the results were TMEM16A act inactive, TMEM16A inh inactive, CHT inh inactive and CHT allo act inactive.
CN(C)c1ccc(S(=O)(=O)N2CCCCC2)cc1NC(=O)CCNC(=O)c1ccc(Cl)cc1 was read as TMEM16A act inactive.
Screening Cc1cc(C)n2nc(C(=O)Nc3ccc4c(c3)OCO4)nc2n1 returned TMEM16A act inactive, TMEM16A inh inactive, CHT inh inactive, CHT allo act 7.6*, CHT activ conf 30* and HEK293 MP dye -35*.
For COCC(=O)N(C)c1nnc(-c2ccc([N+](=O)[O-])cc2)s1 the results were TMEM16A act inactive, TMEM16A inh inactive, CHT inh inactive, CHT allo act inactive, CHT activ conf 41* and HEK293 MP dye -47*.
`Cc1cnc(C(=O)OCC(=O)N2CCC(C)CC2)cn1` gave TMEM16A act inactive.
COc1ccc(N2CC(C)Cn3c2nc2c3c(=O)n(Cc3ccc(F)cc3)c(=O)n2C)c(OC)c1 (stereo not given) was read as TMEM16A act inactive, TMEM16A inh inactive, CHT inh inactive, CHT allo act inactive, CHT activ conf 18* and HEK293 MP dye inactive.
Screening O=C(N/N=C/c1ccc([N+](=O)[O-])o1)c1ccncc1 returned TMEM16A act inactive, TMEM16A inh inactive, CHT inh inactive, CHT allo act inactive, CHT activ conf 56* and HEK293 MP dye -47*.
Screening COc1cc2c(cc1NC(=O)COCC(=O)O)oc1ccccc12 returned TMEM16A act inactive, TMEM16A inh inactive, CHT inh inactive, CHT allo act inactive, CHT activ conf 46* and HEK293 MP dye -45*.
`O=S(=O)(c1ccc(Br)cc1)c1nc(-c2ccco2)oc1NCCCn1ccnc1` gave TMEM16A act inactive.
For COc1ccc(Nc2nc(-c3cccs3)nc3ccccc23)c(OC)c1 the results were TMEM16A act inactive, TMEM16A inh inactive, CHT inh inactive, CHT allo act 8*, CHT activ conf 9.8* and HEK293 MP dye inactive.
For COCCn1c(SCC(=O)N2CCCc3ccccc32)nc2c(c1=O)SC(C)C2 (stereo not given) the results were TMEM16A act inactive, TMEM16A inh inactive, CHT inh inactive and CHT allo act inactive.
`CC(OC(=O)c1ccccc1C(=O)N(C)c1ccccc1)C(=O)Nc1ccccc1[N+](=O)[O-]` (stereo not given) gave TMEM16A act inactive, TMEM16A inh inactive, CHT inh inactive and CHT allo act inactive.
`Cc1cccc(Cn2nnc3ccccc32)c1O` gave TMEM16A act inactive, TMEM16A inh inactive, CHT inh inactive and CHT allo act inactive.
O=C(NC1CCCCC1)C(c1cccs1)N(Cc1cccs1)C(=O)c1cccs1 (stereo not given) was read as TMEM16A act inactive, TMEM16A inh inactive, CHT inh inactive, CHT allo act 9.2*, CHT activ conf 30* and HEK293 MP dye inactive.
For COc1cc(/C=C2/C(=N)N3C(=NC2=O)SN=C3S(C)(=O)=O)ccc1OC(=O)c1ccco1 the results were TMEM16A act inactive, TMEM16A inh inactive, CHT inh inactive and CHT allo act inactive.
Screening COc1cc(CN2CCCC(N3CCN(c4ccccc4C)CC3)C2)ccc1O (stereo not given) returned TMEM16A act inactive, TMEM16A inh inactive, CHT inh inactive and CHT allo act inactive.
Screening O=C(CCl)Nc1cc(SCC(O)CO)cc([N+](=O)[O-])c1 (stereo not given) returned TMEM16A act inactive.
For O=C(Nn1c(-c2ccncc2)nc2ccccc2c1=O)c1ccc(Br)cc1 the results were TMEM16A act inactive, TMEM16A inh inactive, CHT inh inactive and CHT allo act inactive.
Screening CCN(c1cccc(C)c1)S(=O)(=O)c1ccc2c(c1)CCCN2C(C)=O returned TMEM16A act inactive, TMEM16A inh inactive, CHT inh inactive and CHT allo act inactive.
`CCOc1ccc(-n2c(-c3ccccc3)c[n+]3c2CCC3)cc1` gave TMEM16A act inactive, TMEM16A inh inactive, CHT inh inactive, CHT allo act inactive, CHT activ conf 43* and HEK293 MP dye -30*.
COc1cccc(CNC(=O)COC(=O)c2ccc(Cl)s2)c1 was read as TMEM16A act inactive.
`Cc1cc(=O)n(C)c(=O)n1CCCCCCN1CCCC1` gave TMEM16A act inactive, TMEM16A inh inactive, CHT inh inactive, CHT allo act inactive, CHT activ conf 44* and HEK293 MP dye -34*.
For CCOC(=O)N1CCN(C(=O)c2ccc(N(Cc3ccc(Cl)cc3)S(C)(=O)=O)cc2)CC1 the results were TMEM16A act inactive, TMEM16A inh inactive, CHT inh inactive, CHT allo act 8.8*, CHT activ conf 2 and HEK293 MP dye inactive.
Screening O=C(Nc1ccc(C2=NCCN2)cc1)c1ccc(C(=O)Nc2ccc(C3=NCCN3)cc2)c([N+](=O)[O-])c1 returned TMEM16A act inactive, TMEM16A inh inactive, CHT inh inactive and CHT allo act inactive.
`CCC(=Nc1ccccc1OC)C1=C(O)CC(c2ccccc2)CC1=O` (stereo not given) gave TMEM16A act inactive, TMEM16A inh inactive, CHT inh inactive, CHT allo act 12*, CHT activ conf 32* and HEK293 MP dye inactive.
Screening CCOC(=O)c1ccc2ncc(C(=O)OCC)c(NCCN(C)C)c2c1 returned TMEM16A act inactive, TMEM16A inh inactive, CHT inh inactive, CHT allo act inactive, CHT activ conf 36* and HEK293 MP dye -36*.
`Nc1cc2cccnc2cc1Cl` gave TMEM16A act inactive.
